From PubChem BioAssay AID1159580 (chemical genetic matrix, 2015)
Values joined by “and” are separate entries in the source; they are usually repeats but may differ in a detail not shown here. Identical values can stand only once. Screen size: about 5,500 compounds; about 2,000 (36%) were called active. Another 18% or so got no clear call; they are omitted. Rule as the data show it: active = normalized growth mostly below about 0.91 (no sharp cut-off); inconclusive = no clear call, values can overlap the other calls; inactive = mostly above about 0.92. The list shows a part of the results.

Assay: chemical genetic growth profiling, strain panel (AID 1159580);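 also: tested at 20 µM; growth read once vehicle control cultures reached saturation at 30 °C; 1 = growth at the plate median or of vehicle wells; lower values mean less growth of the strain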
Settings: growth OD

Measured: normalized growth

NC1(C(=O)O)CC1
inactive: S. cerevisiae deletion strains, locus YJR075W, strain HOC1, stronger effect = lower value 0.985 | S. cerevisiae deletion strains, locus YKL009W, strain mrt4, stronger effect = lower value 1.03 | S. cerevisiae deletion strains, locus YKL068W, stronger effect = lower value 1.01 | S. cerevisiae deletion strains, locus YKL085W, strain MDH1 (second series), stronger effect = lower value 1.04 | S. cerevisiae deletion strains, locus YKL085W, strain MDH1, stronger effect = lower value 1.04 | S. cerevisiae deletion strains, locus YKL160W, strain elf1, stronger effect = lower value 1.04 | S. cerevisiae deletion strains, locus YKL190W, strain CNB1, stronger effect = lower value 1.01 | S. cerevisiae deletion strains, locus YKR001C, strain vps1, stronger effect = lower value 1.03 | S. cerevisiae deletion strains, locus YKR026C, strain gcn3, stronger effect = lower value 1.03 | S. cerevisiae deletion strains, locus YKR091W, strain srl3, stronger effect = lower value 1.03 | S. cerevisiae deletion strains, locus YLL001W, strain dnm1, stronger effect = lower value 1.01 | S. cerevisiae deletion strains, locus YLL026W, stronger effect = lower value 1.03 | S. cerevisiae deletion strains, locus YLL041C, strain sdh2, stronger effect = lower value 1.02 | S. cerevisiae deletion strains, locus YLR027C, strain aat2, stronger effect = lower value 1.02 | S. cerevisiae deletion strains, locus YLR039C, strain RIC1, stronger effect = lower value 1.04 | S. cerevisiae deletion strains, locus YLR058C, strain SHM2, stronger effect = lower value 1.01 | S. cerevisiae deletion strains, locus YLR102C, strain apc9, stronger effect = lower value 1.01 | S. cerevisiae deletion strains, locus YLR113W, strain HOG1, stronger effect = lower value 1.04 | S. cerevisiae deletion strains, locus YLR221C, strain rsa3, stronger effect = lower value 1 | S. cerevisiae deletion strains, locus YLR258W, strain gsy2, stronger effect = lower value 1.04 | S. cerevisiae deletion strains, locus YLR262C, strain YPT6 (second series), stronger effect = lower value 1.03 | S. cerevisiae deletion strains, locus YLR262C, strain YPT6, stronger effect = lower value 1.03 | S. cerevisiae deletion strains, locus YLR268W, strain sec22, stronger effect = lower value 1.02 | S. cerevisiae deletion strains, locus YLR320W, strain mms22, stronger effect = lower value 1.01 | S. cerevisiae deletion strains, locus YLR330W, strain CHS5, stronger effect = lower value 1.01 | S. cerevisiae deletion strains, locus YLR342W, strain FKS1 (second series), stronger effect = lower value 1.04 | S. cerevisiae deletion strains, locus YLR342W, strain FKS1, stronger effect = lower value 1.03 | S. cerevisiae deletion strains, locus YLR357W, strain rsc2, stronger effect = lower value 1.02 | S. cerevisiae deletion strains, locus YLR370C, strain arc18, stronger effect = lower value 1.05 | S. cerevisiae deletion strains, locus YLR371W, strain rom2, stronger effect = lower value 1.01 | S. cerevisiae deletion strains, locus YLR384C, strain iki3, stronger effect = lower value 1.01 | S. cerevisiae deletion strains, locus YLR418C, strain cdc73, stronger effect = lower value 1 | S. cerevisiae deletion strains, locus YML016C, strain PPZ1, stronger effect = lower value 1.01 | S. cerevisiae deletion strains, locus YML032C, strain rad52, stronger effect = lower value 1.04 | S. cerevisiae deletion strains, locus YML120C, strain ndi1, stronger effect = lower value 1.01 | S. cerevisiae deletion strains, locus YML124C, strain tub3, stronger effect = lower value 1.02 | S. cerevisiae deletion strains, locus YMR058W, strain fet3, stronger effect = lower value 1.03 | S. cerevisiae deletion strains, locus YMR078C, strain ctf18, stronger effect = lower value 1.03 | S. cerevisiae deletion strains, locus YMR125W, strain sto1, stronger effect = lower value 1.03 | S. cerevisiae deletion strains, locus YMR129W, stronger effect = lower value 1.02 | S. cerevisiae deletion strains, locus YMR205C, strain PFK2, stronger effect = lower value 1.03 | S. cerevisiae deletion strains, locus YMR223W, strain ubp8, stronger effect = lower value 1.03 | S. cerevisiae deletion strains, locus YMR231W, strain pep5, stronger effect = lower value 1.03 | S. cerevisiae deletion strains, locus YMR263W, strain SAP30, stronger effect = lower value 1.02 and 1 | S. cerevisiae deletion strains, locus YMR307W, strain GAS1, stronger effect = lower value 0.989 | S. cerevisiae deletion strains, locus YNL067W, strain RPL9B, stronger effect = lower value 1.02 | S. cerevisiae deletion strains, locus YNL071W, strain lat1, stronger effect = lower value 1.03 | S. cerevisiae deletion strains, locus YNL128W, strain TEP1, stronger effect = lower value 1.01 | S. cerevisiae deletion strains, locus YNL153C, strain GIM3, stronger effect = lower value 1.02 and 0.995 | S. cerevisiae deletion strains, locus YNL175C, strain NOP13, stronger effect = lower value 0.965 | S. cerevisiae deletion strains, locus YNL183C, strain NPR1, stronger effect = lower value 0.964 | S. cerevisiae deletion strains, locus YNL197C, strain WHI3, stronger effect = lower value 0.965 | S. cerevisiae deletion strains, locus YNL209W, strain ssb2, stronger effect = lower value 1.04 | S. cerevisiae deletion strains, locus YNL224C, strain SQS1, stronger effect = lower value 1.01 | S. cerevisiae deletion strains, locus YNL233W, strain BNI4, stronger effect = lower value 1 | S. cerevisiae deletion strains, locus YNL248C, strain rpa49, stronger effect = lower value 1.06 | S. cerevisiae deletion strains, locus YNL250W, strain rad50, stronger effect = lower value 1.03 | S. cerevisiae deletion strains, locus YNL271C, strain bni1, stronger effect = lower value 1.03 | S. cerevisiae deletion strains, locus YNL298W, strain CLA4, stronger effect = lower value 1.03 | S. cerevisiae deletion strains, locus YNL307C, strain MCK1, stronger effect = lower value 1.04 | S. cerevisiae deletion strains, locus YNL322C, strain KRE1 (second series), stronger effect = lower value 1.02 | S. cerevisiae deletion strains, locus YNL322C, strain KRE1, stronger effect = lower value 1.01 | S. cerevisiae deletion strains, locus YNR049C, strain mso1, stronger effect = lower value 1.01 | S. cerevisiae deletion strains, locus YNR052C, strain pop2, stronger effect = lower value 1.01 | S. cerevisiae deletion strains, locus YOL006C, strain TOP1, stronger effect = lower value 1.05 | S. cerevisiae deletion strains, locus YOL012C, strain htz1 0.791 | S. cerevisiae deletion strains, locus YOL147C, strain pex11, stronger effect = lower value 1 | S. cerevisiae deletion strains, locus YOR001W, strain rrp6, stronger effect = lower value 1.01 | S. cerevisiae deletion strains, locus YOR061W, strain CKA2, stronger effect = lower value 1.01 | S. cerevisiae deletion strains, locus YOR069W, strain VPS5, stronger effect = lower value 1 | S. cerevisiae deletion strains, locus YOR070C, strain gyp1, stronger effect = lower value 1.02 | S. cerevisiae deletion strains, locus YOR080W, strain dia2, stronger effect = lower value 1.02 | S. cerevisiae deletion strains, locus YOR083W, strain WHI5 (second series), stronger effect = lower value 0.956 | S. cerevisiae deletion strains, locus YOR083W, strain WHI5, stronger effect = lower value 1.04 | S. cerevisiae deletion strains, locus YOR106W, strain vam3, stronger effect = lower value 1.04 | S. cerevisiae deletion strains, locus YOR136W, strain idh2, stronger effect = lower value 1.02 | S. cerevisiae deletion strains, locus YOR144C, strain elg1, stronger effect = lower value 1.02 | S. cerevisiae deletion strains, locus YOR184W, strain ser1, stronger effect = lower value 1.05 | S. cerevisiae deletion strains, locus YOR231W, strain MKK1, stronger effect = lower value 1.03 | S. cerevisiae deletion strains, locus YOR265W, strain rbl2, stronger effect = lower value 1.03 | S. cerevisiae deletion strains, locus YOR270C, strain vph1, stronger effect = lower value 1.1 | S. cerevisiae deletion strains, locus YOR290C, strain snf2, stronger effect = lower value 1.06 | S. cerevisiae deletion strains, locus YOR316C, strain cot1, stronger effect = lower value 1.01 | S. cerevisiae deletion strains, locus YPL051W, strain arl3, stronger effect = lower value 1.04 | S. cerevisiae deletion strains, locus YPL055C, strain LGE1, stronger effect = lower value 1 | S. cerevisiae deletion strains, locus YPL078C, strain atp4, stronger effect = lower value 1.05 | S. cerevisiae deletion strains, locus YPL106C, strain sse1, stronger effect = lower value 1.03 | S. cerevisiae deletion strains, locus YPL240C, strain hsp82, stronger effect = lower value 1.02 | S. cerevisiae deletion strains, locus YPL241C, strain CIN2, stronger effect = lower value 0.999 and 0.995 | S. cerevisiae deletion strains, locus YPL256C, strain CLN2, stronger effect = lower value 1 | S. cerevisiae deletion strains, locus YPR119W, strain clb2, stronger effect = lower value 1 | S. cerevisiae deletion strains, locus YPR141C, strain kar3, stronger effect = lower value 1.02 | S. cerevisiae deletion strains, locus YPR163C, strain tif3, stronger effect = lower value 1.03 | S. cerevisiae deletion strains, locus YPR167C, strain met16, stronger effect = lower value 1.02 | S. cerevisiae deletion strains, strain wtn01, stronger effect = lower value 1.02 | S. cerevisiae strains, strain wild type, stronger effect = lower value 1.01
